Screens: PubChem BioAssay, National Center for Advancing Translational Sciences (NCATS)
HPGD inh – qHTS Assay for Inhibitors of HPGD (15-Hydroxyprostaglandin Dehydrogenase); 15-hydroxyprostaglandin dehydrogenase [NAD(+)] (Homo sapiens), P15428; purified HPGD, NADH fluorescence kinetic, PGE2 substrate; Potency, µM, for the others: at the top dose activity change, negative = inhibition, most hits filed as inhibitors; 150,000 tested, 4.3% active; AID 894, 2007; active = well fitted inhibition curve with a large enough effect, not every such curve was filed as active; inconclusive = small, poorly fitted or top-dose-only effect, or another doubt; inactive = no such curve, though single readings can be large or run the other way
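20 nM HPGD preincubated 15 min at room temperature with compound in 50 mM Tris-HCl pH 8, 0.01% Tween 20. Started with 1 mM NAD+ and 30 uM prostaglandin E2; NADH fluorescence (360/450 nm) read 5 times over 30-s intervals, last minus first.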
Tau FP inhib – qHTS for Inhibitors of Tau Fibril Formation, Fluorescence Polarization. Microtubule-associated protein tau (Homo sapiens), P10636. 280,000 tested, 0.39% active. Potency, µM (highest dose often 57.7 µM), for inactives: at the top dose activity, negative = inhibition, usual class: inhibitors. K18 P301L tau heparin fibrillization, Alexa594 FP, 6 h; also: nearly all actives have a fitted effect of over 55% in size
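Read-out: fluorescence polarization of Alexa 594-labeled tau (0.24 uM), 555 nm excitation, 632 nm emission. Mixtures held 15 uM unlabeled K18 P301L, compound and 20 uM heparin, pH 7 acetate buffer, incubated 6 hr at 37 C.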
Tau fluor counter – Counterscreen qHTS for Inhibitors of Tau Fibril Formation, Fluorescence Polarization | tau K18 P301L Alexa594 fluorescence, heparin fibrillization | Potency, µM (titrated, usually from 57.7 µM), without a hit: at the highest dose activity change, negative = decrease | 280,000 tested, 0.93% active | AID 1463, 2008; also: nearly all actives have a fitted effect of over 55% in size
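Human tau K18 P301L (15 uM unlabeled, 0.24 uM Alexa 594-labeled) in 100 mM sodium acetate pH 7 with 20 uM heparin, 6 hr at 37 C. ThT 30 uM added, 1 hr ambient; Alexa 594 FP and total fluorescence read at 555/632 nm.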
Tau ThT inhib – qHTS for Inhibitors of Tau Fibril Formation, Thioflavin T Binding; Microtubule-associated protein tau (Homo sapiens), P10636; recombinant tau K18 P301L (four-repeat tau fragment), heparin-induced fibrillization, ThT fluorescence; Potency, µM (highest dose often 57.4 µM), inactives show at the top dose activity, negative = inhibition, most hits filed as inhibitors; 270,000 tested, 2.1% active; also: nearly all actives have a fitted effect of over 55% in size
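Heparin-induced fibrillization of the P301L-mutant K18 repeat-domain fragment of human tau was followed by ThT binding in quantitative high-throughput format.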
JMJD2E inh – qHTS Assay for Inhibitors of Human Jumonji Domain Containing 2E (JMJD2E). Lysine-specific demethylase 4E (Homo sapiens), B2RXH2. JMJD2E catalytic domain, FDH-coupled NADH fluorescence (FDH is formaldehyde dehydrogenase). Potency, µM (series often up to 57.1 µM), for inactives: at the highest dose activity change, negative = inhibition, hits mostly inhibitors. 230,000 tested, 1.6% active. AID 2147, 2009; active = well fitted inhibition curve with a large enough effect, not every such curve was filed as active; inconclusive = small, poorly fitted or top-dose-only effect, or another doubt; inactive = no such curve, though single readings can be large or run the other way;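 also: 0% = wells with enzyme and -100% = buffer wells without enzyme; nearly all actives have a fitted effect of over 50% in size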
ALDH1A1 block – qHTS Assay for Inhibitors of Aldehyde Dehydrogenase 1 (ALDH1A1); Aldehyde dehydrogenase 1A1 (Homo sapiens), P00352; Purified ALDH1A1, NADH fluorescence, propionaldehyde substrate; Potency, µM (doses to about 75.3 µM), inactives show at the top dose activity, negative = inhibition, usual class: inhibitors; 220,000 tested, 7.3% active; active = well fitted inhibition curve with a large enough effect, not every such curve was filed as active; inconclusive = small, poorly fitted or top-dose-only effect, or another doubt; inactive = no such curve, though single readings can be large or run the other way;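 also: plate controls were no enzyme wells and a reference inhibitor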
Target sequence (P00352 whole entry, looked up): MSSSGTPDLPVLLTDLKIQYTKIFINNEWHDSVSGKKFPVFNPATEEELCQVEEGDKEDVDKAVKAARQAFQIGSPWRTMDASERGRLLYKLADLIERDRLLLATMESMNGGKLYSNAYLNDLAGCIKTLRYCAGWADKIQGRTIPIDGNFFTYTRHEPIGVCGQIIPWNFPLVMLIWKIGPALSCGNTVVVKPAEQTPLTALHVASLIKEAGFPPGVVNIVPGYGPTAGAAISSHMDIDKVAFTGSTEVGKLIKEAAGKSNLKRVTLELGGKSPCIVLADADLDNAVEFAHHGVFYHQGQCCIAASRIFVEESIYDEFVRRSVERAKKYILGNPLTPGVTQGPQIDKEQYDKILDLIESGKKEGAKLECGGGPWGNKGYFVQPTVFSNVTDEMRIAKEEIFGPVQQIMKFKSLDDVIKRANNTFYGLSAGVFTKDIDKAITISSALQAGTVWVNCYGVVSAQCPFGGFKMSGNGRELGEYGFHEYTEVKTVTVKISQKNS
Active calls of the source: *; ? = inconclusive; . = no result given; [ ] = dose if it differs, or a comment. Rows were chosen to be rich in hits. Some 9.9% of all compounds tested hit in one or more screens of this group. Unless noted, calls follow the shape of the dose curve; as a rule, active = well fitted curve in the direction sought with a large enough effect; inconclusive = small, poorly fitted or top-dose-only effect, or another doubt; inactive = no such curve, though single readings can be large; an effect the other way counts as inactive or inconclusive. Unless noted, % is scaled to controls: 0 for no effect and ±100 for the full control effect; potency is read from the fitted curve at half-maximal effect.

SMILES | HPGD inh | Tau FP inhib | Tau fluor counter | Tau ThT inhib | JMJD2E inh | ALDH1A1 block
O=C(NNc1ncnc2c1cnn2-c1ccccc1)c1cccc(Cl)c1 | . | ? | -12% | ? | . | .
CC(=O)c1sc2nc(-c3cccs3)ccc2c1N | ? | -16% | ? | 16µM* | ? | ?
COc1ccc(N=Cc2oc3ccc4ccccc4c3c2O)cc1 | . | 12% | -20% | ? | -14% | -6%
COC(=O)C1=C(C(=O)OC)N2C=CC=CC2(C)C(C(=O)OC)=C1C(=O)OC (stereo unspecified) | 35µM* | -2% | 2% | 3% | -1% | -7%
Cc1cc(C)c2c(-n3cccc3)c(C(=O)NNS(=O)(=O)c3ccc(Cl)cc3)sc2n1 | 5% | 2% | -21% | ? | -4% | 1µM*
NC(Cc1cc(I)c(Oc2cc(I)c(O)c(I)c2)c(I)c1)C(=O)O (stereo unspecified) | -17% | -2% | ? | ? | 13% | 16µM*
Cc1ccc(NC(=O)Cn2c(=O)n(CCCCC(=O)NCCc3ccccc3)c(=O)c3ccccc32)cc1 | . | ? | -12% | 11% | . | .
Cc1ccc2nc(SCC(=O)Nc3ccc(F)c([N+](=O)[O-])c3)[nH]c2c1 | -29% | -9% | 28µM*[quencher] | ? | 1% | ?
COc1ccccc1Nc1c2c(nc3ccc(NC(=O)c4cccc(F)c4)cc13)CCCC2 | . | -10% | ? | ? | . | .
COc1ccc(NC(=O)c2ccco2)cc1NC(=O)COc1ccccc1Cl | . | -14% | -21% | ? | . | .
COc1cc(C=C2C(=O)c3ccccc3C2=O)ccc1O | . | -5% | -18% | ? | -15% | ?
O=C(CCc1nnc(CCCCc2ccccc2)o1)NCCn1cccn1 | . | -3% | -8% | -9% | 0% | -6%
COc1ccc(C(=O)/C=C/c2ccc(N3CCCCC3)c([N+](=O)[O-])c2)c(OC)c1 | -24% | 4% | ? | 4µM* | -4% | 20µM*
O=C(OC1CCS(=O)(=O)c2sccc21)c1ccccc1 (stereo unspecified) | -10% | -6% | -7% | -4% | 1% | 22µM*
COc1ccc(C(=O)C2CCCN(C(=O)c3noc4c3CCCC4)C2)c(C)c1 (stereo unspecified) | . | 1% | -11% | -12% | ? | 5µM*
COC(=O)CCC(=O)COc1ccc(OC)cc1C#N | . | -4% | 0% | -3% | 4% | -5%
COc1ccc(N=C2NC(=O)S/C2=C\c2ccc(N(C)C)cc2)cc1 | -6% | ? | ? | 1.1µM* | 2% | -8%
CNc1nc(-c2ccc3c(c2)CCN3S(=O)(=O)c2ccccc2)c(C)s1 | . | 9% | ? | -16% | -10% | 8.9µM*
N#CC1=C(N)C(C#N)(C#N)C(c2ccncc2)C2CN(C(=O)OCc3ccccc3)CC=C12 (stereo unspecified) | -9% | ? | -15% | 25µM* | ? | ?
O=[N+]([O-])c1ccccc1N=Nc1c(O)[nH]c2ccc(S(=O)(=O)O)cc12 | 4µM* | . | . | . | . | -8%[13.5 µM]
CC(=O)c1cn(CC(=O)Nc2ccc(C)cc2C)c2ccccc12 | -15% | 2% | -2% | -10% | 0% | 4%
O=C1CCC(=O)N1CCC(c1ccc(F)cc1)c1ccco1 (stereo unspecified) | -9% | -9% | -6% | -16% | -10% | -6%
O=C1c2cccnc2C(=O)N1CNc1ccc(Cl)cc1 | . | -8% | -3% | 3% | -4% | -8%
CCCCOC(=O)c1ccc(NC(=O)/C(C#N)=C/c2ccc(-c3ccccc3)o2)cc1 | . | -8% | -23% | -16% | . | .
COc1ccc(OC)c(NC(=O)N2CCC3(CC2)Oc2ccccc2C(=O)N3Cc2ccccc2F)c1 | . | ? | -14% | -1% | . | .
C/C(CCN1CCCc2nc(C)c(C)cc21)=N\O[C@@H](C)c1cc(-c2c(C)cc(C)cc2C)no1 | . | 7%[11.6 µM] | -1%[11.6 µM] | -1%[11.5 µM] | . | 4%[13.5 µM]
